Among the data in PubChem BioAssay (NCI) are growth values, retold here.

Compounds without any hit were thinned out: in the full panel of roughly 83,000, 20% have a hit.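 Plates (96-well) were seeded with cells, treated with compound at one concentration, and incubated for 48 hours before percent growth was determined.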 Values without a mark were called inactive. Active and inactive are the calls of the source. The calls were made as follows: active = growth percent below 10; inactive = the rest.

Test systems include NCI-H226 lung; NCI-H322M lung; HOP-62 NSCLC; NCI-H460 lung; HOP-92 NSCLC; NCI-H522 lung; A549/ATCC NSCLC; 786-0 renal; COLO 205 colon; DU-145 prostate; K-562 leukemia; MALME-3M melanoma; MDA-MB-231 breast; RXF 393 renal; SF-268 CNS; SF-295 CNS; SF-539 CNS; UACC-257 melanoma; M14 melanoma.
Common to all, as to assay: NCI-60 one-dose screen, 48 h (100 = growth as untreated, 0 = no growth, -100 = all killed)
Holding throughout (conditions): 10 µM unless noted

Consider `C=C(C)[C@@H]1CC[C@]2(C(=O)OC)CC[C@]3(C)[C@H](CC[C@@H]4[C@@](C)(CC/C(N)=N/O)[C@H](C(=C)C)CC[C@]43C)[C@@H]12`, for which the growth with NCI-H226 lung was 97.2%; in the assay with NCI-H322M lung, 105%; in the assay with HOP-62 NSCLC, 103%; in the assay with NCI-H460 lung, 99.5%; with HOP-92 NSCLC, 102%; with NCI-H522 lung, 95.4%. For the same compound, the growth in the assay on A549/ATCC NSCLC was 91.8%; with 786-0 renal it was 94.7%; with COLO 205 colon it was 107%; in the assay with DU-145 prostate, 104%; in the assay with K-562 leukemia it was 86.3%; with MALME-3M melanoma, 98.2%. The growth was 104% with MDA-MB-231 breast; 112% with RXF 393 renal; 96.6% in the assay on SF-268 CNS; 96.4% in the assay on SF-295 CNS; 97.5% in the assay on SF-539 CNS; 103% with UACC-257 melanoma. Besides, the growth in the assay on M14 melanoma is 99.1%.

On to `Oc1ccc(Nc2ccccc2)cc1`, for which the growth in the assay on NCI-H226 lung was 92.6%; in the assay on NCI-H322M lung it was 77.7%; with HOP-62 NSCLC, 104%; with NCI-H460 lung it was 92.5%; in the assay with HOP-92 NSCLC it was 119%; with NCI-H522 lung, 92.2%. Moreover, the growth in the assay on A549/ATCC NSCLC was 111%; in the assay with 786-0 renal, 97.8%; in the assay with COLO 205 colon, 109%; in the assay on DU-145 prostate, 94.6%; in the assay on K-562 leukemia, 79.6%; in the assay with MALME-3M melanoma, 70.7%. Also, the growth with MDA-MB-231 breast was 52.6%; in the assay with SF-268 CNS, 88.2%; with SF-295 CNS it was 82%; with SF-539 CNS, 64.5%; in the assay on UACC-257 melanoma, 110%; in the assay on M14 melanoma, 104%.

For the compound `Cn1cc(-c2csc(-c3cn(CCCN4CCCCC4)c4ccccc34)n2)c2cccnc21`, the growth with NCI-H226 lung is 52.7%; with NCI-H322M lung, 82.7%; in the assay on HOP-62 NSCLC it was -84% (active); in the assay with NCI-H460 lung it was -58.7% (active); in the assay with HOP-92 NSCLC it was 57.8%; with NCI-H522 lung, 95.2%. For the same compound, the growth in the assay on A549/ATCC NSCLC is -14.4% (active); in the assay on 786-0 renal, -87.1% (active); in the assay on COLO 205 colon, -80% (active); in the assay with DU-145 prostate, -52.5% (active); with K-562 leukemia, -70% (active); in the assay with MALME-3M melanoma it was -78.6% (active). In addition, the growth was -81.4% (active) in the assay with MDA-MB-231 breast; -78.6% (active) with RXF 393 renal; -25.6% (active) in the assay with SF-268 CNS; 32% in the assay with SF-295 CNS; -88.6% (active) in the assay with SF-539 CNS; -80.3% (active) in the assay with UACC-257 melanoma. Further, the growth with M14 melanoma is -80.9% (active).

On to `CCN1CCN(C(=O)[C@]23CC[C@@H](C)[C@H](C)[C@H]2C2=CC[C@@H]4[C@@]5(C)C/C(=C/c6cccc(OC)c6OC)C(=O)C(C)(C)[C@@H]5CC[C@@]4(C)[C@]2(C)CC3)CC1`, for which the growth was 46.2% in the assay with NCI-H226 lung; 83.7% with NCI-H322M lung; 57.7% with HOP-62 NSCLC; 20.1% in the assay on NCI-H460 lung; 46.9% in the assay on HOP-92 NSCLC; 52.9% in the assay with NCI-H522 lung. The growth is 36.1% in the assay on A549/ATCC NSCLC; 49.7% in the assay on 786-0 renal; 32.2% with COLO 205 colon; 57.3% in the assay with DU-145 prostate; 16.3% with K-562 leukemia; 35.2% in the assay on MALME-3M melanoma. The growth with MDA-MB-231 breast is 36.5%; in the assay on RXF 393 renal, 30.2%; in the assay with SF-268 CNS it was 45.5%; in the assay on SF-295 CNS, 50.7%; in the assay with SF-539 CNS, 58.5%; in the assay on UACC-257 melanoma, 46.4%. Further, in the assay with M14 melanoma, the growth is 29.5%.

In the case of `O=C(NC(Cc1cn(Cc2ccccc2)cn1)C(=O)O)OCC1c2ccccc2-c2ccccc21` (stereo unspecified), the growth in the assay on NCI-H226 lung is 102%; with NCI-H322M lung, 106%; with HOP-62 NSCLC, 101%; in the assay on NCI-H460 lung it was 115%; with HOP-92 NSCLC, 107%; with NCI-H522 lung, 84.2%. The growth was 104% in the assay on A549/ATCC NSCLC; 102% in the assay with 786-0 renal; 110% in the assay on COLO 205 colon; 113% with DU-145 prostate; 88.8% in the assay with K-562 leukemia; 133% with MDA-MB-231 breast. Besides, the growth is 117% in the assay with RXF 393 renal; 107% with SF-268 CNS; 94.6% in the assay with SF-539 CNS; 99.1% in the assay on UACC-257 melanoma; 99.8% in the assay on M14 melanoma.

Consider `CCC(=O)c1c(C)[nH]c(C)c1C`, for which the growth in the assay with NCI-H226 lung was 101%; in the assay on NCI-H322M lung, 94.6%; in the assay with HOP-62 NSCLC, 77.8%; with NCI-H460 lung, 55.5%; in the assay with HOP-92 NSCLC, 107%; in the assay on NCI-H522 lung, 56.2%. Also, the growth is 86.2% with A549/ATCC NSCLC; 99.2% in the assay with 786-0 renal; 89.4% in the assay with COLO 205 colon; 0.904% (active) in the assay with DU-145 prostate; 110% in the assay with K-562 leukemia; 116% in the assay on MALME-3M melanoma. For the same compound, the growth in the assay on MDA-MB-231 breast is 95.8%; with RXF 393 renal, 80.4%; with SF-268 CNS, 90.7%; in the assay on SF-295 CNS, 68.3%; in the assay with SF-539 CNS it was 105%; with UACC-257 melanoma it was 99%. For the same compound, the growth in the assay on M14 melanoma is 90.4%.
